PTHR1 ag: activates the human parathyroid hormone receptor PTHR1 | Q03431 | HEK293 GP2 PTHR1 cells, GloSensor cAMP luminescence, 1 h | Potency, µM (series often up to 115 µM), for inactives: top-dose activation, usual class: activators | actives 0.075% (n = 410,000); further: potency means the concentration at half of the fitted maximal effect; nearly all actives have a fitted effect of over 55% in size
Target sequence (Q03431 whole entry, looked up): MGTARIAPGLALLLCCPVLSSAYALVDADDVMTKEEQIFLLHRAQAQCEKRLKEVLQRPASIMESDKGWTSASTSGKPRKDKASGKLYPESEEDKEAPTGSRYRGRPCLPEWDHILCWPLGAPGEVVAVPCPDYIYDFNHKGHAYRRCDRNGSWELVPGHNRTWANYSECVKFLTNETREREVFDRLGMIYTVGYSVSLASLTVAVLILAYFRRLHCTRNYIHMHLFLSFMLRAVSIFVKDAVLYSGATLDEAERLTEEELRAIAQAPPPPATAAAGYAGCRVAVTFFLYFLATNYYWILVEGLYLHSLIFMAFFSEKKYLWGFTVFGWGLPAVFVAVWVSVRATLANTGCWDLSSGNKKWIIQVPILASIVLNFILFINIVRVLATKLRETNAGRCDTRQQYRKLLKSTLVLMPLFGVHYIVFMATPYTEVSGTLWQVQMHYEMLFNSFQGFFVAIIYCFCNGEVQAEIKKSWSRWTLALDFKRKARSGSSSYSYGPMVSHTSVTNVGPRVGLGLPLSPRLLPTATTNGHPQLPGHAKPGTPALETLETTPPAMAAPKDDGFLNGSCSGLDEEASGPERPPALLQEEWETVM
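HEK-293-derived GP2 cells expressing PTHR1 and a GloSensor cAMP reporter, 3,000/well, plated overnight, given luciferin plus IBMX (each 0.5 mM as added) for 1 h at 37 °C, then compound for 1 h at 37 °C. Luminescence was read after 15 min at room temperature.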
BRCA1 expr act: activators of BRCA1 expression; Potency, µM (highest dose often 46.1 µM), inactives show at the highest dose activation, most hits filed as activators; actives 1.1% (n = 380,000); MCF7-BRCA1-FFLuc reporter, luminescence, 48 h; response scale: scaled: vehicle 0%, 10 µM genistein 100%; AID 624202; further: potency means the concentration at half of the fitted maximal effect; nearly all actives have a fitted effect of over 80% in size
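MCF7-BRCA1-FFLuc, 2000 cells/well; 2 h attach, 37 °C/5% CO2; compound 48 h; luciferase substrate 15 min; luminescence end-point. Norm. to genistein 10 microM max activation and DMSO; concentration-response curves fitted.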
RGS4 inh: human RGS4 inhibition. Transcreener GDP fluorescence polarization, RGS4-accelerated GTP hydrolysis. AID 504845. Potency, µM (top dose mostly 114 µM), without a hit: top-dose activity change, negative = inhibition, most hits filed as inhibitors. actives 0.039% (n = 390,000); further: potency means the concentration at half of the fitted maximal effect; on the % scale 0 is the no-effect control and ±100 the full control effect; nearly all actives have a fitted effect of over 75% in size
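MLSMR compounds (23 nl, pin-transferred) preincubated 10 min at room temperature with a 500nM (2x) first reagent, then RGS4 at 900nM (2x) plus Transcreener GDP mix added; fluorescence polarization (620/688 nm) read before and after 90 min at 30 °C.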
p53 reactivator: mutant p53 re-activation in reporter cells; H1299 p53-A138V BP100-luciferase reporter, luminescence, 24 h; Potency, µM (doses to about 92.2 µM), without a hit: top-dose activity change, positive = activation, hits mostly activators; actives 0.063% (n = 320,000); AID 504706; further: potency means the concentration at half of the fitted maximal effect; % of control where 0% means no effect; nearly all actives have a fitted effect of over 45% in size
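H1299 (p53-null), stable ts p53-A138V + BP100-Luc; 1000 cells/well, Opti-MEM/10% FBS; cpd 4 pt, 1:5; 24 h, 37 deg C, 5% CO2; detection reagent 10 min RT; luminescence.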
LDHA block: inhibitors of human lactate dehydrogenase A; actives 0.15% (n = 480,000); activity change, % (values are at about 110 or 230 µM); purified LDHA, NADH/diaphorase-resazurin fluorescence; stronger effect = lower value; AID 1347041; P00338; in the data active means activity change below about -30%; inconclusive means mostly about -25% to -30%;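 further: plate controls were DMSO wells for no effect and wells without enzyme for full effect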
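LDH5 2 nM; NADH 0.06 mM, pyruvate 0.2 mM; 200 mM Tris pH 7.4, EDTA, Tween-20; 5 min RT. Detection: diaphorase 0.133 mg/mL + resazurin 37 µM, fluorescence ex540/em590 at 0 and 20 min; normalized to enzyme-free and DMSO wells.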
Starred values were filed as active, the others as inactive; i = inactive; ? = inconclusive; . = not tested or not shown; [ ] = another dose, or the depositor's remark. Hits are enriched below; roughly 1.1% of the tested compounds scored in any of these assays. Unless noted, the call rests on the fitted dose curve; in most records, active means well fitted curve in the direction sought with a large enough effect; inconclusive means small, poorly fitted or top-dose-only effect, or another doubt; inactive means no such curve, though single readings can be large; an effect the other way counts as inactive or inconclusive.

SMILES | PTHR1 ag | BRCA1 expr act | RGS4 inh | p53 reactivator | LDHA block
CN1CCN(c2oc(-c3ccc(C(C)(C)C)cc3)nc2C#N)CC1 | . | . | . | . | 5
N/C(=N/OC(=O)c1cccc([N+](=O)[O-])c1)c1cccc([N+](=O)[O-])c1 | -15% | 7.1µM* | -20% | 23% | -5
COc1ccc(C(=O)Cc2cc3cccc(OC)c3oc2=O)cc1 | -28% | 16µM* | 3% | 5% | -12
Cc1ccc(S(=O)(=O)/N=C2/NC(=O)/C(=C/c3cc([N+](=O)[O-])ccc3O)S2)cc1 | ? | 0% | -5% | 0% | -51*
C/C(=N\Nc1ccc([N+](=O)[O-])cc1)c1ccc(C)cc1C | . | . | . | . | 7
Cc1cc(CN(C)C(=O)c2ccc3nc(Cc4ccccc4F)oc3c2)on1 | -48% | ? | 18% | 0% | -2
COc1ccccc1OC(C(=O)NC1CC1)c1ccccc1 (configuration not stated) | . | . | . | . | -30*
CCc1ccc(OC(=O)Nc2ccccc2)cc1 | -24% | 2.8µM* | 1% | . | -3
COc1ccccc1-c1nn2c(-c3ccco3)nnc2s1 | i | 7.9µM* | -41% | ? | -7
COC(=O)c1ccccc1NC(=O)c1ccccc1OC | 17%[57.5 µM] | -2% | -28% | 0% | -2
O=C(CSc1ncccn1)NC(=O)Nc1ccc2c(c1)OCCO2 | -10% | 13µM* | -13% | 8% | -5
COc1ccc(-c2noc(-c3ccoc3C)n2)cc1OC | i | 4.5µM* | -16% | -2% | -2
COc1ccc(C2NN=C(c3ccc(C)cc3)S2)cc1 (configuration not stated) | -49% | 1.8µM* | -40% | ? | -2
COc1ccc(-c2coc3cc(OCC(=O)NCc4ccccc4Cl)ccc3c2=O)cc1OC | . | . | . | . | -1
COc1ccc(-n2nc(C(=O)NCC(=O)N3CCOCC3)c3ccccc3c2=O)c(OC)c1 | i | 19% | -10% | 7% | -3
CCOC(=O)c1cccc(-n2cnc(/C=C3\NC(=O)N(CC(=O)OC(C)(C)C)C3=O)c2)c1 | . | . | . | . | -3
O=C(Nc1ccc2ccccc2c1)c1cccnc1 | -5%[57.5 µM] | ? | -18% | ? | 2
O=C(NC(=S)Nc1nc2ccccc2s1)c1ccco1 | -27% | 33% | -22% | ? | -12
Clc1ccc(-c2nnc(C3CC3)o2)cc1 | i | 63% | 15% | 10% | -10
O=C(Nc1sc2c(c1C(=O)O)CCCC2)c1cccc(Cl)c1 | -69% | 11µM* | 7% | ? | -7
c1ccc(CSc2nnc(NC3CCCCC3)s2)cc1 | -29% | 3.5µM* | . | . | -14
CC(CCC(C)C(C)(C)C)[C@@H]1CC[C@H]2C3C[C@H](OS(O)(=S)=S)[C@H]4C[C@H](OS(O)(=S)=S)[C@@H](OS(O)(=S)=S)C[C@]4(C)[C@H]3CC[C@]12C (some centres not stated) (tested in a mixture with another compound) | -24% | -15% | -131% | 2% | -94*
CCN(CC)CCCNC(=O)c1ccc2c(c1)NC(=O)C(CS(=O)(=O)Cc1cccc(Br)c1)N2 (configuration not stated) | 16µM* | . | -2% | . | 10
CCC(C)(C)C1CCc2c(sc(N)c2C#N)C1 (configuration not stated) | . | . | . | . | 14
Cc1ccc(NC(=O)C(=S)NCc2ccco2)cc1 | -33%[57.5 µM] | 7.1µM* | -26% | 8% | 0
SMILES | PTHR1 ag | BRCA1 expr act | RGS4 inh | p53 reactivator | LDHA block
CCOc1ccc(-c2cn3ccccc3n2)cc1[N+](=O)[O-] | -2% | 4µM* | -29% | ? | 3
Cc1ccc(C2CC(=O)c3cn4nc(C(F)(F)F)nc4nc3C2)cc1 (configuration not stated) | . | . | . | . | 9
CCOc1ccc(C(=O)Nc2ccc3c(c2)OCCO3)cc1[N+](=O)[O-] | i | 46% | 7% | ? | -1
CCOCC(=O)Nc1nc2ccc(OCC)cc2s1 | i | ? | 8% | ? | 4
COc1ccc2c(CNc3ccc(C)cc3)cc(=O)oc2c1 | . | . | . | . | 9
Cn1cc(S(=O)(=O)c2ccccc2)c(=O)c2cc(F)c(N3CCN(c4ccccc4)CC3)cc21 | 6% | . | 36% | . | -3
O=C(NCCn1cc(SCC(=O)N2CCCCC2)c2ccccc21)c1cccc(C(F)(F)F)c1 | . | . | . | . | 8
Cc1ccc(SCCNC(=S)Nc2ccc(F)cc2)cc1 | . | . | . | . | 11
CC(C)(C)c1cc(Cl)ccc1OCCOCCN1CCCC1 | -9% | -31% | -5% | -10% | -7
COc1cccc(OCc2cc(C(=O)NCc3ccccn3)no2)c1 | -9% | 13µM* | 39% | ? | 2
O=C(NCc1cccs1)c1cc(-c2ccccc2)on1 | -14%[57.5 µM] | 5µM* | 9% | 25% | 1
COc1ccc(C(=O)NC(=S)NC(C)C)cc1Br | -9%[57.5 µM] | 28% | -32% | 7% | -13
Cc1nn(CC2CC2)c(=O)n1-c1ccccc1F | -5% | -3% | 9% | 1% | -1
CC(C)n1ncc2cc(NC(=O)CCc3ncc(-c4ccccc4F)o3)cnc21 | . | . | . | . | -10
CCNC(=S)Nc1ccc2ncoc2c1 | i | 10% | -34% | 18% | 0
CNC(=O)c1ccc(-c2nc(-c3ccccc3)cs2)cc1 | -4% | 2.5µM* | 23% | -8% | -12
CC(=O)c1cc(C#N)c(SCC(=O)OC(C)(C)C)nc1C | -5% | 5.6µM* | 10% | ? | 1
O=C(Nc1nc(-c2cccs2)cs1)C1=COCCO1 | -10% | 4µM* | ? | ? | -1
CC(C)OCc1ccccc1CNS(=O)(=O)c1ccc(Br)cc1Cl | . | . | . | . | 8
CCN1CCN(CCOc2ccc(Cl)cc2)CC1 | -23% | 3% | 17% | 0% | -34*
CS(=O)(=O)c1ccc2nc(NC(=O)c3cc([N+](=O)[O-])cc([N+](=O)[O-])c3)sc2c1 | -52% | 0% | -37% | . | -2
O=C(CSc1nnc(-c2ccccc2)o1)N1CCCC1 | i | 83% | 16% | ? | -7
Fc1ccccc1CSc1nnc(-c2cccnc2)o1 | -16% | 7.1µM* | -18% | 22% | -9
CSc1ccc(-c2nnn(Cc3ccccn3)n2)cc1 | -22% | 8.9µM* | 13% | ? | -4
CCN(CC)c1ccc(/C=N/n2c(=S)[nH]nc(C)c2=O)cc1 | -14%[57.5 µM] | 33% | -12% | -2% | -31*
O=C(N/N=C/c1ccccc1Cl)c1cccs1 | . | . | . | . | -3

Screening data as filed in PubChem BioAssay.
